Compound activity: PubChem BioAssay, The Scripps Research Institute Molecular Screening Center
GBA enhancer: GBA activity enhancers in patient fibroblasts, primary screen, cell-based; Lysosomal acid glucosylceramidase (Homo sapiens), P04062; L444P Gaucher fibroblasts, 4-MU-glucoside fluorescence, 3 days; activation, % at 10 µM; hit rate 0.44% among 30,000; AID 784, 2007; in the data active = activation above about 65%;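 note: 0% = vehicle wells and 100% = positive control wells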
Numbers without * were called inactive. Shown is part of a subset that was picked to be rich in hits.

SMILES | GBA enhancer
CC(=O)N1CCc2cc(Br)cc(S(=O)(=O)NCCCN3CCC(C)CC3)c21 | 4
Cc1cccc(-c2nc(CSCC(=O)N3CCN(Cc4ccc5c(c4)OCO5)CC3)c(C)o2)c1 | -51
Cc1cc(=O)n2nc(N3CCC(C(=O)NCCC4=CCCCC4)CC3)sc2n1 | -11
CC(=O)c1ccc2c(c1)Nc1ccccc1S2 | 71*
CCOC(=O)c1oc2c(C)c(O)ccc2c(=O)c1-c1nncn1-c1ccccc1 | 84*
O=C1CCC(=O)N1CCCCCc1nc(-c2ccccc2)no1 | -4
COc1ccc(C2C(C#N)=C(/N=C/N3CCN(C)CC3)OC3=C2C(=O)CC(C)(C)C3)cc1OC (configuration not stated) | -62
CCCN(CCC)S(=O)(=O)c1ccc(C(=O)Nc2nnc(CSC)o2)cc1 | 8
CCn1c(SCC(=O)N2CCN(c3ccccc3)CC2)nnc1-c1cc2cc(Cl)ccc2o1 | 90*
CCc1nn2c(=O)cc(CSc3nc4sc5c(c4c(=O)n3C)CCCC5)nc2s1 | -18
O=C(Nc1ccc(OC(F)(F)F)cc1)C1CCCN(S(=O)(=O)c2cccnc2)C1 (configuration not stated) | 10
COc1ccc(S(=O)(=O)Nc2c(C)ccc3nsnc23)cc1OC | -2
